The entries come from a sample that favours the strongest signals as a whole.
Legend:
Test in all cases: glycan array binding signal (z-score within array); higher = stronger binding
Conditions in all cases: glycan notation: IUPAC condensed, linker removed
[1] = target: Fuc(a1-2)Gal
Method in brief: (§1)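 Arrays were curated from the Consortium for Functional Glycomics database, 3228 in total, and kept only where the protein sequence was available. Binding is expressed as a within-array Z-score. This score was averaged across arrays of the same protein sequence at different concentrations or buffers and across linkers, and negative values can be read as non-binding.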

[2] = target: Fuc(a1-2)Gal(b1-3)GalNAc(b1-3)Gal(a1-4)Gal(b1-4)Glc
Method in brief: as §1

[3] = target: Fuc(a1-2)Gal(b1-3)[Fuc(a1-4)]GlcNAc(b1-2)Man(a1-3)[Fuc(a1-2)Gal(b1-3)[Fuc(a1-4)]GlcNAc(b1-2)Man(a1-6)]Man(b1-4)GlcNAc(b1-4)GlcNAc
Method in brief: as §1

[4] = target: Fuc(a1-2)Gal(b1-4)GlcNAc(b1-2)Man
Method in brief: as §1

[5] = target: Fuc(a1-2)Gal(b1-4)GlcNAc(b1-2)[Fuc(a1-2)Gal(b1-4)GlcNAc(b1-4)]Man(a1-3)[Fuc(a1-2)Gal(b1-4)GlcNAc(b1-2)Man(a1-6)]Man(b1-4)GlcNAc(b1-4)GlcNAc
Method in brief: as §1

[6] = target: Fuc(a1-2)Gal(b1-4)[Fuc(a1-3)]GlcNAc(b1-2)Man(a1-6)[Fuc(a1-2)Gal(b1-4)[Fuc(a1-3)]GlcNAc(b1-2)Man(a1-3)]Man(b1-4)GlcNAc(b1-4)[Fuc(a1-6)]GlcNAc
Method in brief: as §1

[7] = target: Fuc(a1-2)Gal(b1-4)[Fuc(a1-3)]GlcNAc(b1-2)[Fuc(a1-2)Gal(b1-4)[Fuc(a1-3)]GlcNAc(b1-4)]Man(a1-3)[Fuc(a1-2)Gal(b1-4)[Fuc(a1-3)]GlcNAc(b1-2)Man(a1-6)]Man(b1-4)GlcNAc(b1-4)GlcNAc
Method in brief: as §1

[8] = target: Fuc(a1-2)[Gal(a1-3)]Gal(b1-4)[Fuc(a1-3)]GlcNAc
Method in brief: as §1

[9] = target: Gal(a1-3)Gal(b1-3)GlcNAc(b1-2)Man(a1-3)[Gal(a1-3)Gal(b1-3)GlcNAc(b1-2)Man(a1-6)]Man(b1-4)GlcNAc(b1-4)GlcNAc
Method in brief: as §1

[10] = target: Gal(a1-3)Gal(b1-4)[Fuc(a1-3)]GlcNAc(b1-2)Man(a1-3)[Gal(a1-3)Gal(b1-4)[Fuc(a1-3)]GlcNAc(b1-2)Man(a1-6)]Man(b1-4)GlcNAc(b1-4)GlcNAc
Method in brief: as §1

[11] = target: Gal(a1-4)Gal(b1-4)GlcNAc(b1-2)Man(a1-3)[Gal(a1-4)Gal(b1-4)GlcNAc(b1-2)Man(a1-6)]Man(b1-4)GlcNAc(b1-4)GlcNAc
Method in brief: as §1

[12] = target: Gal(a1-4)GlcNAc
Method in brief: as §1

[13] = target: Gal(b1-3)GlcNAc(b1-2)Man(a1-3)[Gal(b1-3)GlcNAc(b1-2)Man(a1-6)]Man(b1-4)GlcNAc(b1-4)GlcNAc
Method in brief: as §1

[14] = target: Gal(b1-3)GlcNAc(b1-2)Man(a1-3)[GlcNAc(b1-4)][Gal(b1-3)GlcNAc(b1-2)Man(a1-6)]Man(b1-4)GlcNAc(b1-4)GlcNAc
Method in brief: as §1

[15] = target: Gal(b1-3)GlcNAc(b1-2)[Gal(b1-3)GlcNAc(b1-6)]Man(a1-6)[Gal(b1-3)GlcNAc(b1-2)Man(a1-3)]Man(b1-4)GlcNAc(b1-4)GlcNAc
Method in brief: as §1

[16] = target: Gal(b1-3)GlcNAc(b1-3)Gal(b1-4)Glc
Method in brief: as §1

[17] = target: Gal(b1-3)GlcNAc(b1-3)GalNAc
Method in brief: as §1

[18] = target: Gal(b1-3)[Fuc(a1-4)]GlcNAc(b1-2)Man(a1-3)[Gal(b1-3)[Fuc(a1-4)]GlcNAc(b1-2)Man(a1-6)]Man(b1-4)GlcNAc(b1-4)[Fuc(a1-6)]GlcNAc
Method in brief: as §1

[19] = target: Gal(b1-3)[Fuc(a1-4)]GlcNAc(b1-3)Gal(b1-4)[Fuc(a1-3)]GlcNAc
Method in brief: as §1

[20] = target: Gal(b1-3)[Fuc(a1-4)]GlcNAc(b1-6)GalNAc
Method in brief: as §1

[21] = target: Gal(b1-3)[Neu5Ac(a2-6)]GalNAc
Method in brief: as §1

[22] = target: Gal(b1-3)[Neu5Ac(b2-6)]GalNAc
Method in brief: as §1

[23] = target: Gal(b1-4)Glc
Method in brief: as §1

[24] = target: Gal(b1-4)GlcNAc(b1-3)Gal(b1-3)GlcNAc
Method in brief: as §1

[25] = target: Gal(b1-6)Gal
Method in brief: as §1

[26] = target: Gal3S6S(b1-4)GlcNAc
Method in brief: as §1

[27] = target: Gal6S(b1-4)GlcNAc
Method in brief: as §1

[28] = target: GalNAc(b1-3)Gal(a1-6)Gal(b1-4)Glc
Method in brief: as §1

[29] = target: GalNAc3S(b1-4)GlcNAc
Method in brief: as §1

[30] = target: Glc(a1-4)Glc
Method in brief: as §1

B1: CALR truncated at D342 (Homo sapiens) (protein)
chain: EPAVYFKEQFLDGDGWTSRWIESKHKSDFGKFVLSSGKFYGDEEKDKGLQTSQDARFYALSASFEPFSNKGQTLVVQFTVKHEQNIDCGGGYVKLFPNSLDQTDMHGDSEYNIMFGPDICGPGTKKVHVIFNYKGKNVLINKDIRCKDDEFTHLYTLIVRPDNTYEVKIDNSQVESGSLEDDWDFLPPKKIKDPDASKPEDWDERAKIDDPTDSKPEDWDKPEHIPDPDAKKPEDWDEEMDGEWEPPVIQNPEYKGEWKPRQIDNPDYKGTWIHPEIDNPEYSPDPSIYAYDNFGVLGLDLWQVKSGTIFDNFLITNDEAYAEEFGNETWGVTKAAEKQMKD
glycan array binding signal (z-score) [1]: -0.171 | glycan array binding signal (z-score) [2]: -0.373 | glycan array binding signal (z-score) [3]: 3.18 | glycan array binding signal (z-score) [4]: -1.98 | glycan array binding signal (z-score) [5]: 2.76 | glycan array binding signal (z-score) [6]: 1.04 | glycan array binding signal (z-score) [7]: 2.8 | glycan array binding signal (z-score) [8]: -0.484 | glycan array binding signal (z-score) [9]: 0.21 | glycan array binding signal (z-score) [10]: 2.73 | glycan array binding signal (z-score) [11]: 0.225 | glycan array binding signal (z-score) [12]: 4.99 | glycan array binding signal (z-score) [13]: -0.863 | glycan array binding signal (z-score) [14]: -0.281 | glycan array binding signal (z-score) [15]: 3.33 | glycan array binding signal (z-score) [16]: -0.183 | glycan array binding signal (z-score) [17]: -0.05 | glycan array binding signal (z-score) [18]: 1.24 | glycan array binding signal (z-score) [19]: 4.2 | glycan array binding signal (z-score) [20]: 0.999 | glycan array binding signal (z-score) [21]: -0.241 | glycan array binding signal (z-score) [22]: 0.075 | glycan array binding signal (z-score) [23]: -0.137 | glycan array binding signal (z-score) [24]: 0.662 | glycan array binding signal (z-score) [25]: 0.132 | glycan array binding signal (z-score) [26]: 0.029 | glycan array binding signal (z-score) [27]: -1.33 | glycan array binding signal (z-score) [28]: -0.627 | glycan array binding signal (z-score) [29]: 1.07 | glycan array binding signal (z-score) [30]: -0.124

Source: the supplement of paper PMC8728848
